# Screens: PubChem, NMMLSC
# LNCaP diff act: promotes differentiation of LNCaP prostate cells | flow cytometry side scatter, 4 d | side scatter shift, % at 10 µM | 0.56% of 24,000 active | AID 795;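 active = side scatter shift above 30%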;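 note: androgen-responsive LNCaP prostate cancer cells in charcoal-stripped serum medium; percent of cells past a gate set so DMSO wells show 10% shift; higher shift means more granular cells and more differentiation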
# QS inhibitor: blocks AIP-induced quorum sensing reporter in S. aureus | S. aureus RN6390 RNAIII-GFP reporter, flow cytometry 3 h | inhibition, % at 2 µM | 0.3% of 24,000 active | AID 527;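 active = share of bacteria positive for the green fluorescent reporter and its mean brightness both inhibited by 50% or more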;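 note: 0% = AIP-stimulated control and 100% = unstimulated bacteria without AIP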
# * hit, by the source's call; . = not tested or not shown. Sampled rows, rich in hits. Any-hit rate of the full collection: about 0.83%.
SMILES,LNCaP diff act,QS inhibitor
CCOc1ccc2nc(N3CCC(C(=O)Nc4nnc(CC)s4)CC3)sc2c1,3,-6
CC1(C)CC(=O)c2cc(OCC(=O)NCc3cccnc3)ccc2O1,11,-1
COc1cccc(-c2nnc3sc(-c4ccc(C)cc4)nn23)c1,9,-1
CCOc1cc2[nH]c(=O)n(CCCCCC(=O)NCc3ccc4c(c3)OCO4)c(=O)c2cc1OCC,2,0
Cc1cc(C)nc(N(C#N)CC(=O)N2CCC(C(N)=O)CC2)n1,10,-1
COc1ccc(CNc2nc3c(c(C(F)(F)F)n2)CCCCC3)cc1,6,6
CCSc1nnc(NC(=O)CSc2nc3c(c(=O)n2-c2ccccc2)SCC3)s1,1,-5
CC(C)C(=O)N1CCN(c2nc(-c3ccccc3)c3c(c2C#N)CCCC3)CC1,11,57*
O=C(O)c1cccc(COCC(F)(F)C(F)F)c1,6,-2
O=C(CCc1nc(-c2ccccc2F)no1)NC1CCN(Cc2ccccc2)CC1,15,-7
CCOC(=O)Cn1c(=O)oc2cc(S(=O)(=O)Nc3ccc(N(CC)CC)cc3C)ccc21,12,90*
CC(C)N1CCC2(CC1)N=C(c1ccc3c(c1)OCO3)CC(c1cc(Cl)ccc1O)N2 (configuration not stated),34*,14
Cn1c(=O)c2cc(S(=O)(=O)Nc3cccc(F)c3)ccc2n(C)c1=O,6,0
Cc1cc(=O)n2nc(N3CCCC(C(=O)NCCCN4CCc5ccccc5C4)C3)sc2n1 (configuration not stated),38*,2
COc1ccc(C(O)c2nccn2Cc2ccccc2)cc1 (configuration not stated),11,5
CC1CN(CC(O)COc2ccccc2C(C)(C)C)CC(C)O1 (configuration not stated),7,-1
Cc1oc(-c2ccc(Cl)cc2)nc1CN1CCC(C(=O)N2CCN(Cc3ccccc3)CC2)CC1,78*,0
COc1ccccc1CNC(=O)C1CCN(Cc2nc(-c3ccc(Cl)cc3)oc2C)CC1,32*,1
Cc1ccc(CCNC(=O)C2CCCN(S(=O)(=O)c3c(C)nn(C)c3C)C2)cc1 (configuration not stated),13,-1
Clc1cccc(-c2nnc3sc(-c4ccccc4)nn23)c1,32*,2
Cc1cc(C)nc(N2CCC(C(=O)NCc3cccc(C(F)(F)F)c3)CC2)n1,16,0
CCN1CCN(C(c2cccs2)C(C)NS(=O)(=O)c2ccc(Br)cc2)CC1 (configuration not stated),32*,-4
O=C(c1ccc(N2CCN(C3CC(=O)N(c4ccc(F)cc4)C3=O)CC2)cc1)c1cccnc1 (configuration not stated),.,-2
CCc1ccc(NC(=O)c2cc(-c3ccco3)on2)cc1,8,0
CN1CCCN(C(=O)c2cc(=O)[nH]c3ccccc23)c2nc3ccccc3nc21,4,0
SMILES,LNCaP diff act,QS inhibitor
CCCc1cc(C(=O)NC2CCCC2)no1,10,-2
c1ccc(-c2nc(N3CCCCCC3)nc(-n3ccnc3)n2)cc1,8,19
CCC1CCCCN1CCCNC(=O)Cn1nc(-c2ccc(C)cc2)ccc1=O (configuration not stated),12,-2
Cn1ccnc1SCC(=O)c1ccc(Br)cc1,3,3
Oc1ccc(-c2nc3ncccn3c2Nc2ccc3c(c2)OCCO3)cc1,1,83*
Cc1nn(C(C)(C)C)c(OC(=O)C2CCCC2)c1S(=O)(=O)c1ccccc1,5,89*
COC(=O)c1cc(-c2ccccc2)sc1NC(=O)c1cc(C)on1,35*,-1
Cc1ccccc1-c1nc(CN2CCC(C(=O)NC3CCN(Cc4ccccc4)CC3)CC2)c(C)o1,48*,-1
CCN(CC)c1ncnc2sc(C(=O)N3CCN(c4ccc(OC)cc4)CC3)c(C)c12,8,11
COc1ccc(-c2nc(C#N)c(NCCN(C)C)o2)cc1,16,-3
CC(CCc1ccco1)NC(=O)c1cc2c(-c3ccccc3F)nn(C)c2s1 (configuration not stated),8,61*
Cn1c(C(=O)NCCCN2CCN(c3ccccc3F)CC2)cc2c(=O)n(C)c3ccccc3c21,70*,-2
CCN1CCN(c2cc(C)c3cc(NC(=O)c4ccc(Br)o4)ccc3n2)CC1,53*,-4
Cc1nnc(SCc2ccccc2F)n1NCc1cccs1,11,-3
CN(CC(=O)N1CCc2ccccc21)S(=O)(=O)c1ccc(Br)s1,8,-2
Cc1ccc(S(=O)(=O)c2c(C)nn(C(C)(C)C)c2OC(=O)C2CCCC2)cc1,1,-12
COc1cc(NC(=O)c2cc(C)on2)cc(OC)c1OC,5,-2
Cc1cccc(-n2c(=O)[nH]c3c(C(N)=O)nc(C(C)C)nc32)c1,7,-3
Cc1ccc(-c2noc(CCC(=O)NC3CCN(Cc4ccccc4)CC3)n2)cc1,32*,-3
COc1cc2c(C(=O)NCc3ccccn3)cn(CC(C)C)c(=O)c2cc1OC,16,0
COC(=O)c1ccccc1NC(=O)CN1CCC(n2nnc3cc(F)ccc32)CC1,30*,0
O=C1c2ccccc2C(Nc2ccc3c(c2)OCCO3)N1Cc1ccccc1 (configuration not stated),9,-3
CCCC(NC(=O)CNC(=O)C(C)(C)C)C(=O)O (configuration not stated),6,3
COc1ccc(-c2oc3ncn(CCN4CCOCC4)c(=N)c3c2-c2ccc(OC)cc2)cc1,34*,53*
Cn1c2ccccc2c2c(C(=O)N3CCN(c4ccccn4)CC3)cn(C3CCCC3)c(=O)c21,5,-1
SMILES,LNCaP diff act,QS inhibitor
CCC(Cc1ccccc1)NC(=O)CN1C(=O)CSc2ncccc21 (configuration not stated),3,-1
Cc1ccc(C(C)C)c(OCc2nnc(SCC(=O)Nc3ncc(C)s3)n2C)c1,13,-1
CCOC(=O)Cn1c(=O)oc2cc(S(=O)(=O)Nc3cc(OCC)ccc3OCC)ccc21,6,1
CC(C)CC(NC(=O)C1CCC(C)CC1)C(=O)Nc1cccnc1 (configuration not stated),7,-3
O=C(NCc1cccnc1)c1cccc(C(F)(F)F)c1,8,1
Cc1nn(-c2ccccc2)c2sc(C(=O)N3CCOCC3)cc12,12,-8
O=c1cc(N2CCC(Cc3ccccc3)CC2)[nH]c(=O)n1C1CCCCC1,18,16
Cc1cc(NC(=O)C2CCCC2)nc2c1c(=O)oc1ccccc12,6,54*
Cc1cc(N2CCC(N(C)C3CCCC3)CC2)nc2cc(O)ccc12,44*,0
COc1ccc(Cl)c(NC(=O)NCCN2CCN(c3ccccc3)CC2)c1,18,0
O=C(CN1C(=O)CC(c2ccco2)Sc2ccccc21)Nc1ccc2c(c1)OCCO2 (configuration not stated),16,83*
COc1ccc2cc(C(=O)Nc3c(C)n(C)n(-c4ccccc4)c3=O)sc(=O)c2c1OC,6,-3
COc1ccc(N(CC(=O)N2CC=C(c3ccccc3)CC2)S(=O)(=O)c2c(C)noc2C)cc1,4,17
COc1ccccc1CNC(=O)C1CCN(Cc2nc(-c3cccc(Cl)c3)oc2C)CC1,7,2
